Assay in all cases: NCI-60 one-dose screen, 48 h (100 = growth as untreated, 0 = no growth, -100 = all killed)
What all share (conditions): 10 µM unless noted

In assay [1] the test system is SK-MEL-2 melanoma.
Assay [2] concerns EKVX NSCLC.
In assay [3] the test system is SN12C renal.
For assay [4], the system named is UO-31 renal.
In assay [5] the test system is ACHN renal.
Assay [6] relates to CAKI-1 renal.
Assay [7] relates to A498 renal.
For assay [8], the system named is CCRF-CEM leukemia.
The subject of assay [9] is MOLT-4 leukemia.
The test system of assay [10] is TK-10 renal.

About 83,000 compounds went through this panel and 20% of them were active in at least one assay; those are over-represented in the sample as a whole.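 Values shown are percent growth following 48 h exposure of cells in 96-well plates to a single concentration of compound; below 10 was considered active.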 A number with no mark means an inactive call. The source made the active and inactive calls.

Take `c1cc(OCCN2CCCC2)ccc1CNc1ccc2nc(CCC3CCCCC3)[nH]c2c1`: the growth in [1] was 35.6%; in assay [2], 80.9%; in [3] it was 71.3%; in assay [4] it was 9.54% (active); in [5] it was 60.4%; in assay [6], 4.69% (active). Further, the growth in assay [7] was 34.2%; in assay [8] it was 12.7%; in assay [9], 9.92% (active).

For `O=C(O)c1cn(C2CC2)c2cc(N3CCN(C(=O)N/N=C/c4cccc5ccccc45)CC3)c(F)cc2c1=O`, the growth in [1] was 101%; in assay [2], 102%; in assay [3], 96.6%; in assay [4] it was 80.1%; in [10] it was 94.1%; in assay [6], 90.1%. Besides, the growth was 112% in assay [8] and 100% in assay [9].

As to `CCCN(CCSSCCNc1nc(N(C)O)nc(N(C)O)n1)c1nc(N(C)O)nc(N(C)O)n1`, the growth in assay [1] is 69.8%; in assay [2], 54.3%; in [3], 69.7%; in assay [4] it was 52.3%; in assay [10], 71%; in assay [6] it was 31.9%. In addition, the growth in assay [7] is 64.4%; in assay [8], 9.07% (active); in assay [9] it was 47.3%.

Take `O=C1C=C(SCCO)C(=O)c2ccccc21`: the growth in assay [1] was 28.4%; in assay [2], 53.5%; in [3], -87.1% (active); in [4] it was -37.4% (active); in [5] it was -74% (active); in assay [6], 47.5%. The growth in [7] is 113%; in [8] it was -14.4% (active); in assay [9] it was 2.43% (active).

Consider `Cc1ccc2c(c1)=C/C(=C\c1cc(-c3ccccc3)[nH]c1O)C(=O)N=2`, for which the growth was 3.31% (active) in [1]; 52% in assay [2]; 42.5% in assay [3]; 55.4% in assay [4]; 65.6% in [5]; 42.3% in [6]. Also, the growth was 24.7% in assay [7], 20% in [8] and 18.8% in assay [9].

Take `CNC(=O)NCC1OC(n2cnc3c(NC(=O)Nc4ccccc4)ncnc32)C2OC(=O)CC12` (centres undefined): the growth is 70% in assay [1]; 102% in [2]; 113% in assay [3]; 64.2% in assay [4]; 99.3% in [10]; 100% in assay [6]. The growth is 93.7% in assay [7], 94.1% in [8] and 69.7% in [9].

For the compound `Nc1nc(C(=O)N/N=C/c2ccc(F)cc2)nn1-c1ccc(S(N)(=O)=O)cc1`, the growth in [1] is 104%; in [2], 101%; in assay [3] it was 93.8%; in assay [4], 81.4%; in [5], 99.2%; in [6], 90.4%. Further, the growth was 100% in assay [7], 112% in assay [8] and 111% in [9].

`CC(=O)O[C@H]1CC[C@]2(C)[C@H]3CC=C4[C@@H]5CC(C)(C)CC[C@]5(C(=O)N5CCN(CCC#N)CC5)CC[C@@]4(C)[C@]3(C)CC[C@H]2C1(C)C`: the growth in assay [1] is 68.7%; in assay [2], 65.8%; in assay [3], 53.4%; in assay [4], 30.2%; in [5], 28.2%; in [6] it was 35.1%. In addition, the growth is 5.98% (active) in [7], 27.5% in [8] and 19.7% in assay [9].

Consider `c1ccc(-c2c(-c3ccccc3)[n+](Cc3ccc4ccccc4c3)cn2Cc2ccc3ccccc3c2)cc1`, for which the growth in assay [1] was -79.4% (active); in [2] it was -46.7% (active); in assay [3] it was -76% (active); in [4], -22.4% (active); in [10], -81.2% (active); in [6], -9.42% (active). Further, the growth in [7] was -95.4% (active); in assay [8], -66% (active); in [9] it was -67.7% (active).

On to `C=C(C)[C@@H]1CC[C@]2(C(=O)N3CCN(C)CC3)CC[C@]3(C)[C@H](CC[C@@H]4[C@@](C)(CCC(=O)O)[C@H](C(=C)C)CC[C@]43C)[C@@H]12`, for which the growth in assay [1] was 92.2%; in [2] it was 86%; in [4] it was 50.5%; in assay [10] it was 94.3%; in [5], 82.8%; in assay [6], 63.1%. The growth in assay [7] was 53%; in assay [8], 70.7%; in [9], 61.2%.

Regarding `C/C(=N\Nc1ccccc1)c1ccc(NC2=CC(=O)c3ccccc3C2=O)cc1`, the growth in [1] is 55.6%; in assay [2], 74%; in assay [4] it was 38.8%; in assay [10], 81.5%; in [5], 48.2%; in assay [6], 43.8%. In addition, the growth is 110% in assay [7], 62.7% in assay [8] and 63% in [9].

Take `CC1(C)CC[C@]2(CO)CC[C@]3(C)[C@](O)([C@H](O)C[C@@H]4[C@@]5(C)CCCNC(C)(C)[C@@H]5CC[C@]43C)[C@@H]2C1`: the growth is 106% in assay [1]; 107% in assay [2]; 73% in assay [4]; 103% in [10]; 108% in assay [5]; 97.5% in [6]. In addition, the growth in assay [7] is 83.6%; in assay [8], 74.6%; in assay [9] it was 46%.

On to `CC(=O)c1c(Nc2cccc(F)c2)[nH]c2c(Cl)cc(Cl)c(Cl)c2c1=O`, for which the growth is -37.5% (active) in [1]; 10.8% in assay [2]; 6.24% (active) in assay [4]; 12.5% in [10]; 2.02% (active) in assay [5]; -5.89% (active) in assay [6]. Besides, the growth in assay [7] was -41.6% (active); in [8], 8.65% (active); in assay [9] it was 4.94% (active).

On to `Cc1ccc2nc(-c3ccc(C(=O)N/N=C/c4ccc([N+](=O)[O-])cc4)cc3)[nH]c2c1`, for which the growth in assay [1] was 116%; in assay [2], 108%; in assay [4] it was 86.4%; in assay [10], 127%; in assay [5] it was 104%; in [6], 97.4%. Further, the values for the growth in assay [8] and in assay [9] were 95.3% and 93.4%, respectively.

Consider `COc1cc([C@@H](CCO)C[C@H](C)c2ccc3ccccc3c2)cc(OC)c1OC`, for which the growth in assay [1] was 16.1%; in assay [2], 49.1%; in assay [4] it was 44.2%; in [10] it was 49.3%; in assay [5], 43.6%; in [6], 28.8%. Besides, the values for the growth in assay [7], in [8] and in assay [9] were 25.3%, 21.6% and 25.7%, respectively.

Turning to `COc1cc(O)c2c(=O)c3c(CC=C(C)C)cc(OC)c(O)c3oc2c1`, the growth was 29.1% in [1]; 53.7% in assay [2]; 43.7% in [4]; 66.6% in assay [10]; 50.3% in assay [5]; 44% in assay [6]. The growth in assay [7] is 31.1%; in assay [8] it was 16.5%; in assay [9], 25.6%.

With `O=C(/C=C/C12c3ccccc3C(c3ccccc31)C1C(=O)NC(=O)C12)c1ccc(Cl)cc1Cl` (centres undefined), the growth in assay [1] is -2.62% (active); in assay [2], 36.4%; in assay [3], 9.38% (active); in [4], 32.4%; in assay [5] it was 28.2%; in assay [6] it was 25.5%. Moreover, the growth in assay [7] is 35.7%; in assay [8], -8.25% (active); in [9] it was -0.49% (active).

As for `COC(=O)/C=C1/SC(=Nc2ccc(F)cc2)N(CCc2c[nH]c3ccc(O)cc23)C1=O`, the growth is -0.819% (active) in assay [1]; 55.9% in assay [2]; 42.5% in assay [3]; 46.4% in assay [4]; 33.8% in [5]; 52.1% in assay [6]. In addition, the growth in assay [7] was 49.8%; in [8], 3.69% (active); in assay [9] it was 0.14% (active).

In the case of `N[C@@H]1CCC[C@H]1NCCCCN1C(=O)c2cccc3cc([N+](=O)[O-])cc(c23)C1=O`, the growth was 78.2% in assay [1]; 61.5% in [2]; 27.4% in [3]; 61.9% in assay [4]; 13.3% in [5]; 97.7% in assay [6]. The growth was 1.99% (active) in assay [8] and -3.36% (active) in [9].

Consider `Nc1c(Br)cc2c(c1Br)Cc1cc([N+](=O)[O-])ccc1-2`, for which the growth in assay [1] was 109%; in assay [2], 55.3%; in assay [4], 79.1%; in assay [10], 90.6%; in assay [5] it was 93.2%; in assay [6], 98%. Further, the growth in assay [7] is 114%; in assay [8], 95.7%; in assay [9], 83.4%.

As for `CCOC(=O)C1=C(c2ccccc2)N=C2N(c3ccccc3)N=C(C(C)=O)N2C1c1ccc(F)cc1` (centres undefined), the growth in assay [1] was 112%; in assay [2], 97%; in assay [3], 94.3%; in assay [4], 84.3%; in [5], 96.7%; in assay [6], 91.8%. Further, the growth in [7] is 70.4%; in [8], 95.9%; in assay [9], 101%.

On to `CCN(CC)CCOc1ccc(Nc2ncc3cc(-c4c(Cl)cccc4Cl)c(=O)n(CCOC)c3n2)cc1`, for which the growth in assay [1] was 34.8%; in assay [2], 27.3%; in [4], -88.9% (active); in assay [10] it was -55.5% (active); in assay [5], 5.69% (active); in [6] it was 2.96% (active). Also, the growth was -75.9% (active) in assay [7], 4.55% (active) in assay [8] and 1.6% (active) in assay [9].

In the case of `COC12C=C/C(=C(/C(=O)OCc3csc(SC)n3)C(=O)CCCCCCCCC3(OC)C=C/C(=C(/C(=O)OCc4cnc(SC)s4)C(=O)CCCCCCCC1)O3)O2` (centres undefined), the growth was 55.8% in [1]; 33.5% in assay [2]; 43.5% in assay [4]; 47.6% in [10]; 6% (active) in assay [5]; 68% in assay [6]. Further, the growth in [7] is 34.9%; in [8], 14.6%; in [9] it was 1.34% (active).

With `COc1cccc(-c2cn3nc(-c4cn(C)c5ccccc45)sc3n2)c1`, the growth in [1] is 102%; in assay [2] it was 85.9%; in assay [4], 71.7%; in assay [10], 105%; in [5] it was 104%; in assay [6], 82.6%. For the same compound, the growth in assay [7] is 87.5%; in [8], 92%; in assay [9], 87.5%.

Consider `O=c1oc2c(cc1-c1ccccc1)c[n+]([O-])c1ccccc21`, for which the growth in assay [1] is 109%; in assay [2] it was 98.1%; in assay [4] it was 90.4%; in [10] it was 107%; in assay [5] it was 97.3%; in assay [6], 90.6%. Moreover, the growth is 105% in assay [7], 101% in assay [8] and 102% in assay [9].

Turning to `O=c1cc(CP(=O)(O)O)c2cc(O)c(-c3ccccc3)cc2o1`, the growth in assay [1] is 107%; in assay [2], 89%; in assay [4], 88.2%; in assay [10], 106%; in assay [5] it was 98.4%; in assay [6] it was 93%. The growth is 109% in assay [7], 93.6% in assay [8] and 99.2% in assay [9].

As to `C=C1SC(=Nc2ccccc2Cl)N(C(=O)c2sc3ccccc3c2Cl)C1(C)C`, the growth is 151% in assay [1]; 54.4% in [2]; 107% in [4]; 107% in assay [10]; 46.1% in assay [5]; 49% in assay [6]. Besides, the growth in [7] is 90.5%; in assay [8], 19.8%; in [9], 20.3%.

`COc1cc2c(cc1OCCCN1CCN(C(=S)SCCC(C#N)(c3ccccc3)c3ccccc3)CC1)N=C[C@@H]1CCCN1C2=O`: the growth was -80% (active) in assay [1]; -95.6% (active) in [2]; 4.62% (active) in assay [4]; -59.7% (active) in assay [10]; -46.1% (active) in assay [5]; -44.1% (active) in [6]. The results for the growth in assay [7], in [8] and in assay [9] were -100% (active), -35% (active) and -8.92% (active), respectively.

These data come from PubChem BioAssay (NCI).
